Compounds with a hit are over-represented: about 0.46% of the library has one in this group of screens.
ERp5 block – inhibitors of ERp5-driven insulin aggregation, primary screen, biochemical, turbidity, absorbance 650 nm, single point | 90 min | inhibition, % at 9.99 µM | 350,000 compounds, 0.05% hits | AID 651711, 2012;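 active means mean replicate inhibition above about 25%, with every replicate also reaching it, limit read from the data, passing the limit was not always enough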
PDI turbidity – inhibitors of human PDI, primary screen, biochemical, turbidity, single point, plate reader; Protein disulfide-isomerase (Homo sapiens), P07237; PDI insulin aggregation turbidity, A650, 90 min; inhibition, % at 10 µM; 350,000 compounds, 0.052% hits;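 active means mean inhibition across replicates of 30% or more, whatever share of single replicates reach that level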
PGC1a acetyl inh – inhibitors of PGC1a acetylation signal, primary screen, cell-based, U2OS, AlphaScreen, inhibitor mode | AlphaScreen anti-acetyl-lysine; with virally co-expressed GCN5 acetyltransferase | inhibition, % at 15.6 µM | 350,000 compounds, 0.17% hits | AID 651687, 2012;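 active means every replicate shows inhibition of at least 40%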;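 further: 0% = neutral control wells and 100% = positive control wells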
PglD DTNB – C. jejuni PglD acetyltransferase inhibitors, primary screen, biochemical, DTNB colorimetric, single point; purified PglD enzyme, DTNB colorimetric CoA detection; UDP-N-acetylbacillosamine N-acetyltransferase PglD (Campylobacter jejuni); 360,000 compounds, 0.098% hits; inhibition, % at 12.5 µM; in the data active means inhibition above about 16%, passing the limit was not always enough
ERAP1 HTS inh – human ERAP1 aminopeptidase inhibitors, primary screen, biochemical, single point, plate reader | Endoplasmic reticulum aminopeptidase 1 (Homo sapiens), Q9NZ08 | recombinant ERAP1, Leu-AMC fluorescence, 60 min | inhibition, % at 10.7 µM | 340,000 compounds, 0.15% hits;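 active means mean replicate inhibition of at least 30%, or all replicates individually reaching that 30% level; inactive means mean below 30% and not every replicate reaching it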;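 further: 0% = neutral control wells and 100% = L-leucinethiol positive control wells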
Target sequence (Q9NZ08 whole entry, looked up): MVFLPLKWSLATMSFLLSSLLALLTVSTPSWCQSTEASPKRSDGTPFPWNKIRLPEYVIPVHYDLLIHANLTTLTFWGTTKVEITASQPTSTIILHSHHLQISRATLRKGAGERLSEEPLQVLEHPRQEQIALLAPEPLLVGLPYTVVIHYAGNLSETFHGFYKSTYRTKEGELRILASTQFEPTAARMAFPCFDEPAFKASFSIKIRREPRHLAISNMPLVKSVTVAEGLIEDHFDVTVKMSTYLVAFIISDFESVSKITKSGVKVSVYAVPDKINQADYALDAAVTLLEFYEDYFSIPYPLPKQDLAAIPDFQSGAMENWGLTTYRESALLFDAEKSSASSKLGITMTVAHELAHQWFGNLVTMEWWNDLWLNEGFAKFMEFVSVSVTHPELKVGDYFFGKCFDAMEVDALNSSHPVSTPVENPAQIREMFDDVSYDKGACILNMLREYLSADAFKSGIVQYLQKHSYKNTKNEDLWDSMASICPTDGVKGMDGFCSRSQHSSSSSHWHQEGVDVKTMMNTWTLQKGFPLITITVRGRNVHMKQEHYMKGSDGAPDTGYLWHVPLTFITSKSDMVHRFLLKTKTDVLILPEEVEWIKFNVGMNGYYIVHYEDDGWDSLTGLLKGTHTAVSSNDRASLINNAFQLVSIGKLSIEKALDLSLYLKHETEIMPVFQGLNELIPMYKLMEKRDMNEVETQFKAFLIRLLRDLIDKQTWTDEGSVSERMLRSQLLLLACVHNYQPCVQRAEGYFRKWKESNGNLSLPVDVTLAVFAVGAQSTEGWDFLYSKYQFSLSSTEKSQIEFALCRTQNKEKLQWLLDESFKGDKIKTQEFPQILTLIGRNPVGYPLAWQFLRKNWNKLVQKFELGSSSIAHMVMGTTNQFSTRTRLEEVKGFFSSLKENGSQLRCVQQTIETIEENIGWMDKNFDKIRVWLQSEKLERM
CaV13 FRET inh – Disruptors of the CACNA1D IQ motif to Ca2+-dependent inactivation inhibitor domain association, primary screening, Förster resonance energy transfer in intact living …; inhibition, % at 12.3 µM; 340,000 compounds, 0.098% hits; HEK cells, CFP/YFP FRET ICDI-IQ, plate reader, 10 min; percent FRET-ratio fall versus neutral wells; AID 743397;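 active means mean replicate inhibition of at least 30% and at least 1% of replicates passing that level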;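 further: 0% = median of the neutral control wells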
Active calls of the source: *.

Results for C=CCn1cccc(/C=C/C(=O)c2ccc(C(C)(C)C)cc2)c1=S ?
PDI turbidity: 10; PGC1a acetyl inh: 53*; CaV13 FRET inh: -6

Results for COC(=O)[C@@H]1[C@@H](CO)[C@@H]2Cn3c(ccc(-c4cccc(F)c4)c3=O)[C@@H]2N1CC1CCCC1 ?
ERp5 block: 0; PGC1a acetyl inh: -7; PglD DTNB: 1; ERAP1 HTS inh: 2

Results for COc1ccccc1-c1cc(-c2ccccc2)nc(SCC(=O)O)c1C#N ?
ERp5 block: -6; PDI turbidity: 4; PGC1a acetyl inh: 13; PglD DTNB: 3; ERAP1 HTS inh: 42*; CaV13 FRET inh: 10

Results for Cc1ccc(S(=O)(=O)Nc2ccc3c(c2)C(=O)N([C@H](C)CO)C[C@H](C)[C@H](CN(C)S(=O)(=O)c2cn(C)cn2)O3)cc1 ?
ERp5 block: 4; PGC1a acetyl inh: 8; PglD DTNB: -1; ERAP1 HTS inh: 0

What do the screens show for `CCC(=O)Nc1ccc2c(c1)C(=O)N(C)[C@H]1CC[C@H](CC(=O)Nc3cccc(F)c3)O[C@@H]1CO2`?
ERp5 block: 0; PGC1a acetyl inh: 21; PglD DTNB: 1; ERAP1 HTS inh: -1

What do the screens show for `CCOC(=O)c1[nH]c2ccc(Br)cc2c1NC(=O)CCN1CCN(C(=O)OCC)CC1`?
PDI turbidity: 1; PGC1a acetyl inh: -22; PglD DTNB: -4; CaV13 FRET inh: -4

Results for CCc1c(C)c2cc(Cl)c(O)c(CN3CCCC3)c2oc1=O ?
ERp5 block: -1; PDI turbidity: -1; PGC1a acetyl inh: 4; PglD DTNB: 3; ERAP1 HTS inh: 36*; CaV13 FRET inh: -4

What do the screens show for `CC(=O)OCCCCCCCCCCC[N+]1(C)CCCCC1`?
ERp5 block: -5; PDI turbidity: 5; ERAP1 HTS inh: 88*; CaV13 FRET inh: -2

Results for Cc1ccc(-c2cnc3c(c2)C(=O)N([C@@H](C)CO)C[C@@H](C)[C@@H](CN(C)C)O3)cc1 ?
ERp5 block: -12; PGC1a acetyl inh: 3; PglD DTNB: 1; ERAP1 HTS inh: -1

Results for CCc1noc(C)c1C(=O)N(CCOC)c1c(N)n(CC(C)C)c(=O)[nH]c1=O ?
ERp5 block: 0; PDI turbidity: 10; PGC1a acetyl inh: -3; PglD DTNB: 4; ERAP1 HTS inh: 95*

What do the screens show for `CC[N+](C)(CC)CCC(c1ccccc1)C1CCCCC1` (stereo not given)?
ERp5 block: -2; PDI turbidity: 2; PglD DTNB: 4; ERAP1 HTS inh: 109*; CaV13 FRET inh: -6

What do the screens show for `C[C@@H]1CN([C@@H](C)CO)C(=O)c2cc(NC(=O)CCN3CCOCC3)ccc2O[C@@H]1CN(C)Cc1ccc2c(c1)OCO2`?
ERp5 block: -2; PGC1a acetyl inh: -1; PglD DTNB: 3; ERAP1 HTS inh: -5

What do the screens show for `CCCCN1C(=O)c2ccc(C(=O)Nc3cccc(C)c3C)cc2C1=O`?
PDI turbidity: 11; PGC1a acetyl inh: 0; PglD DTNB: -6; CaV13 FRET inh: -5

Results for CC1(C)CC(=O)C2=C(C1)OC1=C(C(=O)CC(C)(C)C1)C2c1ccc(O)cc1O ?
PDI turbidity: 77*; PGC1a acetyl inh: -18; CaV13 FRET inh: -9

Results for C[C@H](CO)N1C[C@H](C)[C@@H](CN(C)C(=O)Nc2ccc(F)cc2)Oc2c(NS(C)(=O)=O)cccc2C1=O ?
ERp5 block: 3; PGC1a acetyl inh: 0; PglD DTNB: 5; ERAP1 HTS inh: -5

Results for COC(=O)C1SCC2C(=O)N(Cc3cccc(C)c3)CC(=O)N21 (stereo not given) ?
ERp5 block: 5; PDI turbidity: -1; PGC1a acetyl inh: 11; PglD DTNB: -27; ERAP1 HTS inh: -1; CaV13 FRET inh: -4

What do the screens show for `Cc1ccc(S(=O)(=O)N(C)C[C@H]2Oc3ccc(NC(=O)C4CC4)cc3CC(=O)N([C@H](C)CO)C[C@@H]2C)cc1`?
ERp5 block: 0; PGC1a acetyl inh: 5; PglD DTNB: 15*; ERAP1 HTS inh: -1

What do the screens show for `Cc1cc2occ(CC(=O)NNC(=O)c3ccccc3)c2cc1C`?
ERp5 block: 66*; PDI turbidity: 5; PglD DTNB: 0; ERAP1 HTS inh: 1; CaV13 FRET inh: -2

What do the screens show for `COc1ccc(-c2cnc3c(c2)C(=O)N([C@H](C)CO)C[C@H](C)[C@@H](CN(C)C(=O)C2CC2)O3)cc1`?
PGC1a acetyl inh: 111*

Results for NC(=S)N=Nc1c(O)cc(O)c2[nH]c(=O)ccc12 ?
ERp5 block: -10; PDI turbidity: 4; PGC1a acetyl inh: 3; ERAP1 HTS inh: 52*; CaV13 FRET inh: -6

What do the screens show for `COc1cccc(C(=O)Nn2cnnc2)c1OC`?
ERp5 block: -4; PDI turbidity: -1; PGC1a acetyl inh: 75*; PglD DTNB: -1; ERAP1 HTS inh: 6; CaV13 FRET inh: -6

Results for Cc1ccc(C(=O)NCCN2C3=NC[C@H](Cc4ccc(O)cc4)N3C[C@H]2Cc2ccc(O)cc2)cc1Br ?
ERp5 block: 1; PDI turbidity: 40*; PglD DTNB: -3; ERAP1 HTS inh: 1; CaV13 FRET inh: -5

How did CCc1nc(N)nc(N)c1-c1ccc(Cl)cc1 do in these assays?
ERp5 block: -2; PDI turbidity: 0; PGC1a acetyl inh: 48*; PglD DTNB: 2; ERAP1 HTS inh: -1; CaV13 FRET inh: -5

Results for C[C@@H]1CN([C@H](C)CO)C(=O)c2cc(NC(=O)Nc3ccccc3)ccc2O[C@H]1CN(C)C(=O)Nc1ccc(F)cc1 ?
ERp5 block: -1; PGC1a acetyl inh: -2; PglD DTNB: 3; ERAP1 HTS inh: -1

What do the screens show for `COc1ccc2nc(N3CCCC(C(=O)NCCCN4CCN(C)CC4)C3)sc2c1` (stereo not given)?
PDI turbidity: -1; PGC1a acetyl inh: 70*; PglD DTNB: 7; CaV13 FRET inh: -5

What do the screens show for `COc1cccc(NC(=O)N[C@@H]2C=C[C@H](CC(=O)NCc3ccccn3)O[C@@H]2CO)c1`?
ERp5 block: 2; PGC1a acetyl inh: -4; PglD DTNB: 0; ERAP1 HTS inh: 1

Results for C[C@@H]1CN([C@@H](C)CO)C(=O)Cc2cc(NC(=O)CCCCCC(=O)Nc3ccccc3N)ccc2O[C@H]1CN(C)C ?
ERp5 block: 6; PGC1a acetyl inh: 8; PglD DTNB: 21*; ERAP1 HTS inh: -1

Assay outcomes deposited in PubChem BioAssay by Broad Institute.
